From PubChem BioAssay (Tox21)
Inconclusive results are not listed. Where a call stands in place of a potency, no number is given. Active and inactive are the calls of the source. Calls follow the shape of the dose curve; as a rule, active = well fitted activation curve with a large enough effect in the signal ratio in the repeat runs (not every such curve was filed as active); inconclusive = weak or mixed curves, or effect the other way; inactive = flat fitted curve, though single readings scatter; the % refers to the signal ratio.

What follows are molecules tested against Estrogen receptor beta (Homo sapiens) (UniProt Q92731) (assay: qHTS assay to identify small molecule agonists of the estrogen receptor beta (ER-beta) signaling pathway (AID 1259377)). Details: ER-beta-UAS-bla HEK293T, beta-lactamase FRET ratio, 16 h; series mostly up to 92.4 µM.
Chain of Estrogen receptor beta (Homo sapiens) (Q92731 whole entry, looked up): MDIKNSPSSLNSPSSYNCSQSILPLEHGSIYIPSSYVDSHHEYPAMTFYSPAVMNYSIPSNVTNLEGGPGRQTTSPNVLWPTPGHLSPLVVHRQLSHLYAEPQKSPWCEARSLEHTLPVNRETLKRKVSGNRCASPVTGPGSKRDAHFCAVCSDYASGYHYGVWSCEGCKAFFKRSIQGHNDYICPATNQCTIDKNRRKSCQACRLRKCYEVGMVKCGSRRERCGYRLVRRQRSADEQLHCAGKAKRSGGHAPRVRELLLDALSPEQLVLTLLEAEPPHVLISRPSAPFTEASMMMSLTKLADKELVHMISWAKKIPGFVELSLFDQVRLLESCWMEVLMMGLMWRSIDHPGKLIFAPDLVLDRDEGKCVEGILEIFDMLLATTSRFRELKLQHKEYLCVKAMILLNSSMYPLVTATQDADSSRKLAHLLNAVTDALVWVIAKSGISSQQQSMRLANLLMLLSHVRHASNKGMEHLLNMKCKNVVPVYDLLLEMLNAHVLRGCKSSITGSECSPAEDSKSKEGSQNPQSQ
From the text: U.S. Tox21 Program National Center for Advancing Translational Sciences [NCATS] NIH Chemical Genomics Center [NCGC] U.S. Environmental Protection Agency [EPA] National Institutes of Environmental Health Sciences [NIEHS] National Toxicology Program [NTP] U.S. Food and Drug Administration [FDA] Tox21 Assay Overview: Estrogen receptor (ER), a nuclear hormone receptor, plays an important role in development, metabolic homeostasis and reproduction. Two subtypes of ER, ER-alpha and ER-beta, have similar expression patterns with some uniqueness in both types. Endocrine disrupting chemicals (EDCs) and their interactions with steroid hormone receptors like ER causes disruption of normal endocrine function. To identify the compounds that activate ER signaling, an ER beta-UAS-bla GripTite cell line (Life technologies, Madison, WI, USA) containing a beta-lactamase reporter gene under the control of an Upstream Activator Sequence (UAS) was used to screen Tox21 10K compound library.
Tox21 Assay Protocol Summary: ER-beta-UAS-bla HEK293T cells were dispensed at 2,000 cells/5 uL of assay medium containing 2% charcoal stripped FBS per well into black wall/clear-bottom 1536-well plates using a Multidrop Combi (ThermoFisher Scientific, Waltham, MA) dispenser. After the assay plates were incubated at a 37C and 5% CO2 for 6 hr, 23 nL of compounds dissolved in DMSO, positive controls or DMSO only was transferred to the assay plate by a Pintool station (Kalypsys, San Diego, CA). The plates were incubated at 37C and 5% CO2 for 16 hr. Then 1 uL of LiveBLAzerTM B/G FRET substrate was added using a BioRAPTR FRD (Flying Reagent Dispenser, Aurora Discovery, San Diego, CA). After the plates were incubated at room temperature for 2 hours, fluorescence intensity was measured by an Envision plate reader (PerkinElmer, Shelton, CT).

| Structure (SMILES) | Potency | activation |
| --- | --- | --- |
| CC(=O)c1ccc(Cl)c(Cl)c1Cl | inactive | – |
| O=C(O)c1ccccc1[N+](=O)[O-] | inactive | – |
| O=C1OC(=O)C2CC=CCC12 (stereo not given) | inactive | – |
| CCCCCCOC(=O)c1ccccc1 | inactive | – |
| COc1ccc(/C=C/S(=O)(=O)NC(=O)c2ccc(C)cc2Cl)cc1 | inactive | – |
| CC(=O)OCC(=O)[C@@]1(O)CC[C@H]2[C@@H]3CCC4=CC(=O)C=C[C@]4(C)[C@@]3(F)[C@@H](O)C[C@@]21C | inactive | – |
| CCn1nc(Cc2ccccc2)cc1C1CCN(C[C@H]2C[C@H](N(C)[C@@H](C(=O)O)C(C)C)C[C@@H]2c2cccc(F)c2)CC1 | inactive | – |
| O=C(c1ccc(Cl)cc1)c1ccc(Cl)cc1 | inactive | – |
| Cc1c(Cl)cccc1[N+](=O)[O-] | inactive | – |
| O=C(OC1C[C@H]2CC[C@@H](C1)[N+]21CCCC1)C(O)(c1ccccc1)c1ccccc1 (stereo not given in full) | inactive | – |
| CC(C)Cc1nccs1 | inactive | – |
| O=C(O)c1ccc(O)c(O)c1 | inactive | – |
| FC1(F)C(F)(F)C(F)(F)C2(F)C(F)(C1(F)F)C(F)(F)C(F)(F)C1(F)C(F)(F)C(F)(F)C(F)(F)C(F)(F)C12F (stereo not given) | inactive | – |
| CC(O)C(C)O (stereo not given) | inactive | – |
| CC1(C)CC(O)CC(C)(C)N1[O] | inactive | – |
| Cc1cc(N)n(-c2ccccc2)n1 | inactive | – |
| Cc1nc(C)c(C)nc1C | inactive | – |
| C=Cc1ccc(C=C)cc1 | inactive | – |
| COC(=O)/C=C/C(C)=C\C=C\C(C)=C\C=C\C=C(C)\C=C\C=C(C)\C=C\C(=O)O | inactive | – |
| Cc1nc2sccn2c(=O)c1CCN1CCC(=C(c2ccc(F)cc2)c2ccc(F)cc2)CC1 | inactive | – |

| Structure (SMILES) | Potency | activation |
| --- | --- | --- |
| Cc1c(N=C=O)cccc1N=C=O | inactive | – |
| CC(CN=Cc1ccccc1O)N=Cc1ccccc1O (stereo not given) | inactive | – |
| CCOc1ccc2c(c1)C(C)CC(C)(C)N2 (stereo not given) | inactive | – |
| CC(C)(C)c1cc(C=O)cc(C(C)(C)C)c1O | inactive | – |
| CCOC(=O)CC(O)(CC(=O)OCC)C(=O)OCC | inactive | – |
| CC1(C)[C@@H]2CC[C@]3(C2)[C@@H]1C(=O)CCC3(C)C | inactive | – |
| Cc1cccc(C)c1NC(=O)CN1CCCC1 | inactive | – |
| CCCCCCCCCCCCN1CCOCC1 | inactive | – |
| COc1ccc(/C(C)=C/C(=O)O)c(OC)c1 | inactive | – |
| CCN(CCCCOC(=O)c1ccc(OC)c(OC)c1)C(C)Cc1ccc(OC)cc1 (stereo not given) | inactive | – |
| c1ccc(CCNc2nc(-c3ccccc3)cs2)cc1 | inactive | – |
| NCCOCCOCCN | inactive | – |
| CC(=O)c1cccnc1 | inactive | – |
| Cc1ccccc1CCO | inactive | – |
| CCCC1CCOC(C)S1 (stereo not given) | inactive | – |
| O=C(O)c1ccncc1 | inactive | – |
| O=[N+]([O-])c1ccccc1CCO | inactive | – |
| O=C(O)c1cc(C(=O)O)c(C(=O)O)cc1C(=O)O | inactive | – |
| O=C(O)c1ccc2c(c1)nc(C(=O)NC1CCN(C3CC3)CC1)n2Cc1cc(-c2ccc(Cl)s2)on1 | – | -4.72% [at 19 µM] (inactive) |
| CC(C)(Cc1c[nH]c2ccccc12)NCC(O)COc1ccccc1C#N (stereo not given) | inactive | – |
